Shown are actives, neighbours in structure and some others; about 6.9% of the full set was active somewhere.
HP1b binding inh: blocks HP1-beta chromodomain binding to methylated histone tails. 390,000 compounds, 0.56% hits. P83916. AID 540317. Potency, µM (doses to about 114 µM), inactives show at the highest dose activity change, negative = inhibition, usual class: inhibitors. AlphaScreen HP1-beta / biotin-H3K9me3 peptide binding; also: nearly all actives have a fitted effect of over 70% in size
Target sequence (P83916 whole entry, looked up): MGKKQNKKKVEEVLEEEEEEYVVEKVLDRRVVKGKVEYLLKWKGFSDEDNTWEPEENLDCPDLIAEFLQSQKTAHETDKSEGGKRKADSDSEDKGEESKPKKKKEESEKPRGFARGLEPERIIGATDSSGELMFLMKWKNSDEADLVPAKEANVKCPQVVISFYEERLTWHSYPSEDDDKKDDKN
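Compound inhibition of the preformed complex between 50 nM HP1-beta and 50 nM biotinylated H3K9me3 peptide was read by AlphaScreen. Buffer was PBS pH 7.4 with 0.01% Tween-20. Incubations ran 30 min at room temperature, with 10 ug/mL donor/acceptor beads.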
VDR inhibitor: blocks the human vitamin D receptor. P11473. 400,000 compounds, 0.93% hits. VDR-SRC2-3 peptide fluorescence polarization, 2 h. AID 504847. Potency, µM, without a hit: max response, negative = inhibition, usual class: inhibitors; also: % is scaled to controls: 0 for no effect and ±100 for the full control effect
Target sequence (P11473 whole entry, looked up): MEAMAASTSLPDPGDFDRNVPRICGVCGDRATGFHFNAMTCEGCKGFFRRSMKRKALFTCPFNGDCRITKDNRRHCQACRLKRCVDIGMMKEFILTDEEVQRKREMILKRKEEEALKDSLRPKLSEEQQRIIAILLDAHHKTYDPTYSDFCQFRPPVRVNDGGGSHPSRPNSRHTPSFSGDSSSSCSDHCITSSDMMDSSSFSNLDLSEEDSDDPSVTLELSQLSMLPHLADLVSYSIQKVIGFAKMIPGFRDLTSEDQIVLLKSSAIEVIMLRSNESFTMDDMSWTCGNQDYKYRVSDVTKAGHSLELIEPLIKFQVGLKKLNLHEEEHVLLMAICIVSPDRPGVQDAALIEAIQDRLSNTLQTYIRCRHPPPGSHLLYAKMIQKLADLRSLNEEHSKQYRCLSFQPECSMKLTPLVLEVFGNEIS
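Signal is fluorescence polarization, reporting how far test compounds block the interaction of VDR with the SRC2-3 coregulator peptide after a 2 h room-temperature incubation.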
PLK1 PBD block: blocks phosphopeptide binding to human PLK1 polo-box domain | Plk1 PBD binding of FITC phosphopeptide, fluorescence polarization | Potency, µM, inactives show max response, negative = inhibition, most hits filed as inhibitors | 360,000 compounds, 2.8% hits | AID 720504; also: series mostly up to about 57 µM; % is scaled to controls: 0 for no effect and ±100 for the full control effect; nearly all actives have a fitted effect of over 65% in size
JMJD2A Tudor: inhibitors of human JMJD2A Tudor domain. AlphaScreen JMJD2A-Tudor / H3K4me3 peptide binding. 390,000 compounds, 4.4% hits. Potency, µM (highest dose often 114 µM), for inactives: at the top dose activity change, negative = inhibition, usual class: inhibitors; also: % is scaled to controls: 0 for no effect and ±100 for the full control effect; nearly all actives have a fitted effect of over 50% in size
BAZ2B inh: inhibitors of human BAZ2B bromodomain; Potency, µM (titrated, usually from 114 µM), without a hit: top-dose activity change, negative = inhibition, actives largely listed as inhibitors; Q9UIF8; 360,000 compounds, 4.4% hits; AlphaScreen BAZ2B-H3K14Ac peptide displacement; AID 504333; also: % is scaled to controls: 0 for no effect and ±100 for the full control effect; nearly all actives have a fitted effect of over 60% in size
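Compounds, titrated to a top concentration of 110 uM, were incubated 30 min at room temperature with preformed BAZ2B/acetyl-K14 H3 peptide complex (50 nM each). Proximity signal was measured by AlphaScreen after 20 min with beads.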
L3MBTL1 block: L3MBTL1 (human) inhibition. Q9Y468. AlphaScreen L3MBTL1–H3K9me1 peptide binding. Potency, µM (series often up to 57.1 µM), for inactives: top-dose activity, negative = inhibition, most hits filed as inhibitors. 230,000 compounds, 0.66% hits; also: % is scaled to controls: 0 for no effect and ±100 for the full control effect; nearly all actives have a fitted effect of over 60% in size
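Read-out is AlphaScreen signal from streptavidin donor and nickel chelate acceptor beads (10 ug/mL final each) bridging L3MBTL1 (50 nM) and biotinylated K9-monomethylated H3(1-15) peptide (75 nM), after 30 min compound exposure at room temperature.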
* = called active by the depositor; [ ] = remark or other dose. Calls follow the shape of the dose curve; as a rule, active = well fitted curve in the direction sought with a large enough effect; inconclusive = small, poorly fitted or top-dose-only effect, or another doubt; inactive = no such curve, though single readings can be large; an effect the other way counts as inactive or inconclusive. Potency is read from the fitted curve at half-maximal effect.

What do the screens show for `COc1ccc(-c2cc(-c3ccccc3)c(C#N)c(SCC(O)CS(=O)(=O)Cc3ccc(Cl)cc3)n2)cc1` (centres undefined)?
HP1b binding inh: 108.1%; VDR inhibitor: 3.2%; JMJD2A Tudor: -13.1%; BAZ2B inh: 46.5%

What do the screens show for `CCOC(=O)c1[nH]c2ccccc2c1NC(=O)c1cc(OCC)c(OCC)c(OCC)c1`?
HP1b binding inh: 42.7%; VDR inhibitor: -5.1%; JMJD2A Tudor: -14.0%; BAZ2B inh: 3.4%

How did O=C(c1ccco1)N1CCN(CCOCCOc2cccc3ccccc23)CC1 do in these assays?
HP1b binding inh: 20.4%; VDR inhibitor: 19.8%; PLK1 PBD block: -2.8%; JMJD2A Tudor: -23.3%; BAZ2B inh: inconclusive

How did O=C(COc1ccc(S(=O)(=O)N2CCc3ccccc32)cc1Cl)NCc1ccccn1 do in these assays?
HP1b binding inh: -0.7%; VDR inhibitor: 17.3%; PLK1 PBD block: -9.0%; JMJD2A Tudor: 44.7µM*; BAZ2B inh: 79.4µM*; L3MBTL1 block: 23.3%[11.4 µM]

Results for Cc1cc(Cl)c2oc(C(=O)N(C)C3CCOC3)c(C)c2c1 (centres undefined) ?
HP1b binding inh: 5.8%; VDR inhibitor: inconclusive; PLK1 PBD block: 3.36µM*; JMJD2A Tudor: 14.1µM*; BAZ2B inh: -17.4%

Results for COc1ccc(OC)c(S(=O)(=O)N2CCCC(C(=O)NCCN3CCOCC3)C2)c1 (centres undefined) ?
HP1b binding inh: 23.5%; VDR inhibitor: 0.2%; PLK1 PBD block: 0.0%; JMJD2A Tudor: -7.7%; BAZ2B inh: -14.7%

What do the screens show for `N#C/C(=C\c1ccc(-c2ccc(C(=O)O)cc2)o1)c1nc2ccccc2[nH]1`?
HP1b binding inh: inconclusive; VDR inhibitor: 13.4%; PLK1 PBD block: 43.6%; JMJD2A Tudor: 89.1µM*; BAZ2B inh: -0.9%; L3MBTL1 block: -9.1%

Results for COC(=O)c1ccc(Sc2ccc(C)cc2)c(N)c1 ?
HP1b binding inh: 41.2%; VDR inhibitor: -24.6%; PLK1 PBD block: 26.7µM*; JMJD2A Tudor: 63.5%; BAZ2B inh: 53.7%; L3MBTL1 block: 36.4%

What do the screens show for `CCOC(=O)C1CCN(Cc2c(O)ccc3ccccc23)CC1`?
HP1b binding inh: 27.8%; VDR inhibitor: -2.8%; PLK1 PBD block: inconclusive; JMJD2A Tudor: -4.5%; BAZ2B inh: 12.8%; L3MBTL1 block: -13.9%

What do the screens show for `O=C1NC2=C(C(=O)CCC2)C(c2ccccc2Cl)N1` (centres undefined)?
HP1b binding inh: -3.2%; VDR inhibitor: 4.6%; PLK1 PBD block: -8.8%; JMJD2A Tudor: -14.7%; BAZ2B inh: -16.8%

Results for CCn1c(SCC(=O)Nc2ccc3c(c2)OCO3)nc2c1c(=O)n(C)c(=O)n2C ?
HP1b binding inh: 25.5%; VDR inhibitor: -0.1%; PLK1 PBD block: -3.5%; JMJD2A Tudor: -9.9%; BAZ2B inh: 4.4%

Results for O=C(O)c1ccc(-n2c(=O)c3ccccc3c3ccccc3c2=O)cc1 ?
HP1b binding inh: 50.9%; VDR inhibitor: inconclusive; PLK1 PBD block: inconclusive; JMJD2A Tudor: -17.5%; BAZ2B inh: 89.1µM*; L3MBTL1 block: 66.5%

What do the screens show for `COc1ccc(NC(=S)N/N=C/c2cccn2Cc2ccc(F)cc2Cl)cc1`?
HP1b binding inh: inconclusive; VDR inhibitor: -14.8%; PLK1 PBD block: -5.4%; JMJD2A Tudor: 28.2µM*; BAZ2B inh: 17.8µM*

Results for S=c1[nH]nc(Nc2ccc(Cl)cc2)s1 ?
HP1b binding inh: 1.6%; VDR inhibitor: inconclusive; PLK1 PBD block: 13.4µM*; JMJD2A Tudor: -34.8%; BAZ2B inh: inconclusive; L3MBTL1 block: 7.0%

Results for CCN1CCN(CCOc2cccc(Cl)c2Cl)CC1 ?
HP1b binding inh: inconclusive; VDR inhibitor: 1.5%; PLK1 PBD block: -1.6%; JMJD2A Tudor: 3.98µM*; BAZ2B inh: 17.8µM*; L3MBTL1 block: 44.6%

How did CCN(CC)S(=O)(=O)c1nnc(NC(=O)COc2ccc(Cl)cc2)s1 do in these assays?
HP1b binding inh: 29.5%; VDR inhibitor: -4.0%; JMJD2A Tudor: -20.7%; BAZ2B inh: -14.4%

How did C#CC(=O)CC1(CN(Cc2ccccc2)C(=O)OC(C)(C)C)CCCCC1 do in these assays?
HP1b binding inh: -6.3%; VDR inhibitor: inconclusive; PLK1 PBD block: 11.9µM*; JMJD2A Tudor: inconclusive

How did O=C(c1ccc2c3c(cccc13)CC2)C1CCCN(Cc2cccnc2)C1 (centres undefined) do in these assays?
HP1b binding inh: -2.8%[57 µM]; VDR inhibitor: -5.7%; PLK1 PBD block: -12.8%; JMJD2A Tudor: inconclusive; BAZ2B inh: 44.7µM*; L3MBTL1 block: -7.8%

How did COc1ccc(C)cc1NC(=O)C(=O)NCC(c1cccnc1)N1CCN(c2ccccc2F)CC1 (centres undefined) do in these assays?
HP1b binding inh: 36.6%; VDR inhibitor: 9.8%; JMJD2A Tudor: -8.2%; BAZ2B inh: -4.4%

What do the screens show for `COc1ccc(-c2nc(N3CCN(S(=O)(=O)c4ccccc4)CC3)c3ccccc3n2)cc1`?
HP1b binding inh: 44.3%; VDR inhibitor: -17.5%; JMJD2A Tudor: -15.8%

How did NC(=O)CC(NC(=O)Cc1ccc(Br)cc1)c1ccc(NCc2ccc(F)c(F)c2)c([N+](=O)[O-])c1 (centres undefined) do in these assays?
HP1b binding inh: 19.5%; VDR inhibitor: -9.9%; PLK1 PBD block: 0.4%; JMJD2A Tudor: -10.6%; BAZ2B inh: -8.2%

How did CC(Sc1nc(=O)cc(N)n1CCc1ccccc1)C(=O)Nc1ccccc1C#N (centres undefined) do in these assays?
HP1b binding inh: 33.0%; VDR inhibitor: -13.8%; JMJD2A Tudor: -11.2%; BAZ2B inh: -24.2%

How did Cc1ccc(OCCn2cc(/C=N/NC(=O)c3ccncc3)c3ccccc32)cc1 do in these assays?
HP1b binding inh: 33.8%; VDR inhibitor: 8.4%; PLK1 PBD block: 15µM*; JMJD2A Tudor: -12.2%; BAZ2B inh: -30.6%; L3MBTL1 block: -13.3%

How did CCCOc1ccc(Cc2nn3c(=O)/c(=C/c4ccco4)sc3nc2=O)cc1 do in these assays?
HP1b binding inh: 12.6%; VDR inhibitor: -6.9%; PLK1 PBD block: -10.9%; JMJD2A Tudor: 56.2µM*; BAZ2B inh: 0.9%; L3MBTL1 block: inconclusive

How did O=C(OCC(=O)N1CCCC1)c1ccc(S(=O)(=O)Nc2ccccc2)cc1 do in these assays?
HP1b binding inh: 48.5%; VDR inhibitor: 4.2%; PLK1 PBD block: -2.3%; JMJD2A Tudor: -2.1%; BAZ2B inh: 5.5%; L3MBTL1 block: 12.7%

How did Cc1nc2c(nnn2Cc2ccccc2)c(=O)[nH]1 do in these assays?
HP1b binding inh: inconclusive; VDR inhibitor: inconclusive; PLK1 PBD block: 4.74µM*; JMJD2A Tudor: 8.91µM*

How did Cc1nc(Nc2ccc(Cl)cc2)c2nnn(Cc3ccccc3)c2n1 do in these assays?
HP1b binding inh: -5.7%; VDR inhibitor: -1.8%; PLK1 PBD block: 26.7µM*; JMJD2A Tudor: 17.8µM*; BAZ2B inh: 2.0%; L3MBTL1 block: -0.8%

What do the screens show for `COc1ccc2c(c1)CC(NC(=O)Nc1cc(Cl)ccc1OC)CO2` (centres undefined)?
HP1b binding inh: 22.5%[57 µM]; VDR inhibitor: 21.3%; JMJD2A Tudor: -8.4%; BAZ2B inh: -1.3%
